Measurements published in the supplement of paper PMC10849652.
Targets with a hit are over-represented here; the source holds about 7,900 in all. About 0.6% of all pairs of compound and target were hits. A number with no mark means an inactive call.

Assays:
Experiment in all cases: log2 fold change, soluble protein after heating vs DMSO (PISA); higher = thermal stabilisation; K562 cells, 10 uM, 30 min; active = over 0.2 and 3.5 SD of the protein, either way, in both replicates (recomputed)
[1] = compound: CC[C@@H]1C(=O)N(C)c2cnc(Nc3ccc(C(=O)NC4CCN(C)CC4)cc3OC)nc2N1C1CCCC1
Method in brief: (§1)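 K562 cells at 2×10^6 cells/mL were given 10 μM compound for 30 min. Aliquots then went through 3 min of heating across 48°C-58°C, were pooled, and were extracted in PBS with 0.5% NP-40 at 4°C, and the supernatant after 21,000xg for 90 min was quantified by TMTpro 16plex LC-MS/MS with channel sums equalised. Thermal stability relative to control samples, from duplicates, is given as log2 fold change.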

[2] = compound: CC[C@@H]1C(=O)N(C)c2cnc(Nc3ccc(C(=O)N[C@H]4CC[C@H](N5CCN(CC6CC6)CC5)CC4)cc3OC)nc2N1C(C)C [volasertib]
Method in brief: as §1

[3] = compound: CC[C@H](C)N1C=C(C2=C(C=C(C=C21)C3=CN=C(C=C3)N4CCNCC4)C(=O)NCC5=C(C=C(NC5=O)C)C)C
Method in brief: as §1

[4] = compound: CC[C@H](C)[C@@H](C(=O)N[C@@H]([C@@H](C)O)C(=O)N[C@@H](CC(C)C)C(=O)[C@]1(CO1)C)NC(=O)[C@H]([C@@H](C)CC)N(C)C(=O)C [epoxomicin]
Method in brief: as §1

[5] = compound: CCn1c(C(=O)N(C2CC2)C2CC2)cc2c3c(ncn3C)c(Nc3cc(C)n(C)n3)nc21
Method in brief: as §1

[6] = compound: CCn1cc(-c2ccnc3[nH]c(-c4cccc(CN(C)C)c4)cc23)c(-c2ccc(NC(=O)N(C)C)cc2)n1
Method in brief: as §1

[7] = compound: CN(C)CC(=O)Nc1ccc2[nH]c(=O)c3ccccc3c2c1
Method in brief: as §1

[8] = compound: CN(CCOC1=CC=C(C=C1)C[C@H]2C(=O)NC(=O)S2)C3=CC=CC=N3 (racemic) [rosiglitazone]
Method in brief: as §1

[9] = compound: CN1C2=C(C3=C1C(=O)N(N=C3)CC4=CC(=CC=C4)N)SC(=C2)S(=O)C
Method in brief: as §1

[10] = compound: CN1CCC(CNc2ccc3ncc(-c4cccc(OC(F)(F)F)c4)n3n2)CC1
Method in brief: as §1

[11] = compound: CN1CCN(CCOc2cc(OC3CCOCC3)c3c(Nc4c(Cl)ccc5c4OCO5)ncnc3c2)CC1 [saracatinib]
Method in brief: as §1

[12] = compound: CN1CCN(c2nc(C3=C(c4c[nH]c5ccccc45)C(=O)NC3=O)c3ccccc3n2)CC1 [sotrastaurin]
Method in brief: as §1

[13] = compound: CN1CC[C@H](c2c(O)cc(O)c3c(=O)cc(-c4ccccc4Cl)oc23)[C@H](O)C1 [alvocidib]
Method in brief: as §1

[14] = compound: CN1CCc2c(c3ccccc3n2Cc2ccc(C(=O)NO)cc2)C1 [Tubastatin A]
Method in brief: as §1

[15] = compound: CNC(=O)C1=CC=CC=C1NC2=NC(=NC=C2Cl)NC3=C(C=C(C=C3)N4CCOCC4)OC
Method in brief: as §1

[16] = compound: CNC(=O)c1ccc(Nc2ncc(C(F)(F)F)c(NCc3nccnc3N(C)S(C)(=O)=O)n2)cc1 [defactinib]
Method in brief: as §1

[17] = compound: CNCc1ccc(-c2[nH]c3cc(F)cc4c3c2CCNC4=O)cc1 [rucaparib]
Method in brief: as §1

[18] = compound: CNc1nc(-c2ccc3c(N)n[nH]c3c2)cc(N2C[C@@H](C(=O)NC3CCCCC3)CC[C@H]2C)n1
Method in brief: as §1

[19] = compound: COC(=O)N[C@@H](C)CNc1nccc(-c2cn(C(C)C)nc2-c2cc(Cl)cc(NS(C)(=O)=O)c2F)n1 [encorafenib]
Method in brief: as §1

[20] = compound: COC(=O)[C@H](CCSC)NC(=O)C1=C(C=C(C=C1)NC[C@H](CS)N)C2=CC=CC=C2
Method in brief: as §1

Sequence of UniProt Q1KMD3 (Q1KMD3 whole entry, looked up): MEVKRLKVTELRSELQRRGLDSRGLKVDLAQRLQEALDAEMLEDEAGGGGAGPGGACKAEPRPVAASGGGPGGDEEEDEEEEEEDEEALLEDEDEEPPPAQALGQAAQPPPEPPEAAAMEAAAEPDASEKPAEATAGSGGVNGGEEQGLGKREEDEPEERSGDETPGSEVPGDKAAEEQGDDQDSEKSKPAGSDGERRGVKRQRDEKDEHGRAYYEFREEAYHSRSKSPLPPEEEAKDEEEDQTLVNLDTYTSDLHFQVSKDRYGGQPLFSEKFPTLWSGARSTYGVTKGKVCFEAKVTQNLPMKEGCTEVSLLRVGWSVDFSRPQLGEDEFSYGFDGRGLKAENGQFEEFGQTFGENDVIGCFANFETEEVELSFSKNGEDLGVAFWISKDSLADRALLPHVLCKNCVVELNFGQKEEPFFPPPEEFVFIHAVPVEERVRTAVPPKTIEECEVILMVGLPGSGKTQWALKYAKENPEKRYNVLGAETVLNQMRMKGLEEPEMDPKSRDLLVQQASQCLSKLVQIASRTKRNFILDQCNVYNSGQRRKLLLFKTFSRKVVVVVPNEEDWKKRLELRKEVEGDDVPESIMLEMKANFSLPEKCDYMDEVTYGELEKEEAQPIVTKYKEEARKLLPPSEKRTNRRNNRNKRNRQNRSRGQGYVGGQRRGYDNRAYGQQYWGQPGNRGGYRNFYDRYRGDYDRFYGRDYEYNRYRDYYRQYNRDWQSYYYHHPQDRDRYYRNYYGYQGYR
Sequence of UniProt Q9P2D3 (Q9P2D3 whole entry, looked up): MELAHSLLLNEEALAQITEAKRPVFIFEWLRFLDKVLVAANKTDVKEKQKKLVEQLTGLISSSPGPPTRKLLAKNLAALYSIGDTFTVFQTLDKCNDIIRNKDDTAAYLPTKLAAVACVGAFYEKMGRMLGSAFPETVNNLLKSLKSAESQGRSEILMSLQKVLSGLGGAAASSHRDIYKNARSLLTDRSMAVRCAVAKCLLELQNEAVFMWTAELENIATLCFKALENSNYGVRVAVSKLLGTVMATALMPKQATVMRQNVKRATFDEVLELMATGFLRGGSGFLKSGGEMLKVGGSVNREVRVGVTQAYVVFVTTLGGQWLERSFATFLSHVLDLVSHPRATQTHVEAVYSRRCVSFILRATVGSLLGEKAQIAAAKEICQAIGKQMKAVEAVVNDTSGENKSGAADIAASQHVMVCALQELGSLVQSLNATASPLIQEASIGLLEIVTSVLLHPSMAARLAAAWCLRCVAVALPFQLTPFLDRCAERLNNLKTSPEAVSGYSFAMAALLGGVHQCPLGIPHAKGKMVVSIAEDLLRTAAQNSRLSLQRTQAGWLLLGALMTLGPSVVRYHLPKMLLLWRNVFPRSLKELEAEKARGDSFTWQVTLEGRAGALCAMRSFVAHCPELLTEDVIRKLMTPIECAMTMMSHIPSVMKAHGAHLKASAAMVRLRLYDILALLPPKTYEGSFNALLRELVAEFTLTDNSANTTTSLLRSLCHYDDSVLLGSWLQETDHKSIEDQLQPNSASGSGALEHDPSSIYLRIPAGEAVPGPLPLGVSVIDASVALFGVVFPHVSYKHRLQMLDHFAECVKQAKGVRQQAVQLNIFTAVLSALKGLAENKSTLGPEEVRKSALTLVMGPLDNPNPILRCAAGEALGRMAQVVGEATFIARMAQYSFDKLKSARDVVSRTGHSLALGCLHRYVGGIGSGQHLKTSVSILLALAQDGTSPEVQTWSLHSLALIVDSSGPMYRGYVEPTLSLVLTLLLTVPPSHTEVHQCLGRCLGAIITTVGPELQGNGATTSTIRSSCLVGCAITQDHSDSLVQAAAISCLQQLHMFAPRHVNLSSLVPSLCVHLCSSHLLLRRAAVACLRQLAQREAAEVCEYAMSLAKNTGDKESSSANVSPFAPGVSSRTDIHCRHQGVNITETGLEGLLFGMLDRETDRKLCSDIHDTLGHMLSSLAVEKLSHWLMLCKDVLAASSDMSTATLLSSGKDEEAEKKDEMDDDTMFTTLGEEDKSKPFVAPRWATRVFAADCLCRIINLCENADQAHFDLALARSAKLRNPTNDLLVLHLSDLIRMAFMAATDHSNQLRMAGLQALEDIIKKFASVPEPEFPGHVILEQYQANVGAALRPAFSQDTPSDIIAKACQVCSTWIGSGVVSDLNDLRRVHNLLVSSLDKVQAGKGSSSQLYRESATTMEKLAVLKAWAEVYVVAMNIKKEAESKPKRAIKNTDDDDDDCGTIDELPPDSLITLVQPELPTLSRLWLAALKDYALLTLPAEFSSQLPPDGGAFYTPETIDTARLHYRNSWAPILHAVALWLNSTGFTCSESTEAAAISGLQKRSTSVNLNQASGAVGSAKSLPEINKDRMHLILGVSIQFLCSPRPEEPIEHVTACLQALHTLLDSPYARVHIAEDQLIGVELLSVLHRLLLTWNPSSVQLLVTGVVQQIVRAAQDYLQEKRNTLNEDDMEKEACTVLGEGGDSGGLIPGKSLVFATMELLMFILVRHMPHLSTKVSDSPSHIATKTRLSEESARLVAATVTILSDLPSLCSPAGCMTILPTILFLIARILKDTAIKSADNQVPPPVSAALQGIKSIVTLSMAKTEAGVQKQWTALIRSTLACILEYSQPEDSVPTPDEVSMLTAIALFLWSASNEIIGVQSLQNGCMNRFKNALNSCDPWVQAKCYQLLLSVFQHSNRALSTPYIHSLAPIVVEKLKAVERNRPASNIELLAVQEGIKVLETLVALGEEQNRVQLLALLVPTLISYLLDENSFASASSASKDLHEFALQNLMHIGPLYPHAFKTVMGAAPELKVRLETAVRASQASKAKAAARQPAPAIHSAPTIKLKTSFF
Sequence of UniProt Q9Y3I1 (Q9Y3I1 whole entry, looked up): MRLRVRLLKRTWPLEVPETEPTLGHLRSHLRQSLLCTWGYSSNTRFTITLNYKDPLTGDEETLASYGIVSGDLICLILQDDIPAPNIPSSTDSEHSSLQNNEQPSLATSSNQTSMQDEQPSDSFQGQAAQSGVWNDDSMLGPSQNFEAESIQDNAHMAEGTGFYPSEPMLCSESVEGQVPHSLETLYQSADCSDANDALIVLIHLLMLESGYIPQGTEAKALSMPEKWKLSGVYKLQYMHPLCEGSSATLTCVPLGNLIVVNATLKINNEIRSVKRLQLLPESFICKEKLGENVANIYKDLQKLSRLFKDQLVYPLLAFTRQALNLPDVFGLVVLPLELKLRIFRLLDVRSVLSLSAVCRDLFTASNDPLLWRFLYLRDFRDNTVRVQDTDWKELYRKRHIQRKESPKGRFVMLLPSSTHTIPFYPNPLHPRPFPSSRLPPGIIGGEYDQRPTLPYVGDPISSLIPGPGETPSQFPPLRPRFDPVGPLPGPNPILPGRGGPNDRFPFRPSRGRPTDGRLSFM
Sequence of UniProt P06280 (P06280 whole entry, looked up): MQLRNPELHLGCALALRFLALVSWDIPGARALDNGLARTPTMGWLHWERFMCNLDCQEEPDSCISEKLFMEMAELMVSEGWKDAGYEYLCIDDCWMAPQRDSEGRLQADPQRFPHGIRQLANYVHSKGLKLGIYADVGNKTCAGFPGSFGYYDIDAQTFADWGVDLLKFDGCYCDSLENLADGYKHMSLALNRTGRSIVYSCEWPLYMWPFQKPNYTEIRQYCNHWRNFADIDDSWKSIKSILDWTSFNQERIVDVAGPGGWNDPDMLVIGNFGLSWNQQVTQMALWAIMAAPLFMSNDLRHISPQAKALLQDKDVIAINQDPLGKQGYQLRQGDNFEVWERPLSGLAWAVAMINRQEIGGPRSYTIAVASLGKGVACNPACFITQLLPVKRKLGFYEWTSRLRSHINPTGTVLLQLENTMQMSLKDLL
Sequence of UniProt P15260 (P15260 whole entry, looked up): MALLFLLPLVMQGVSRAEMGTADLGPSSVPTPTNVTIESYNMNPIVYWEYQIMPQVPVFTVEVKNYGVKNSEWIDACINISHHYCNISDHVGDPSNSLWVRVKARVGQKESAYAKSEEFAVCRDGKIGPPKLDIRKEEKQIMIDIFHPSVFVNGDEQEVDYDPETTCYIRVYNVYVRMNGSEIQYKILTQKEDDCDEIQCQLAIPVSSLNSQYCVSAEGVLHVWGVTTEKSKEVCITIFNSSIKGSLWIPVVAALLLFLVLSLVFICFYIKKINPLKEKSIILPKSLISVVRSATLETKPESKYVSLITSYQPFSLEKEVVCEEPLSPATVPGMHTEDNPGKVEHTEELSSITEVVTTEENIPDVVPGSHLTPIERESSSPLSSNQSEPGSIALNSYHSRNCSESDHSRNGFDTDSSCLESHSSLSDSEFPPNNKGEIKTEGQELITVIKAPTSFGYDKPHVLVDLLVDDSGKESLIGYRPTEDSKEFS
Sequence of UniProt Q9Y3D6 (Q9Y3D6 whole entry, looked up): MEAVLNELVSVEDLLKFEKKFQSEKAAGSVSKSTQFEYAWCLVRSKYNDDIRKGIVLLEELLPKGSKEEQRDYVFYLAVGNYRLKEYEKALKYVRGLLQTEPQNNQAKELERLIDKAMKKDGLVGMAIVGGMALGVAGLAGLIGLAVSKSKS
Sequence of UniProt Q9Y6M1 (Q9Y6M1 whole entry, looked up): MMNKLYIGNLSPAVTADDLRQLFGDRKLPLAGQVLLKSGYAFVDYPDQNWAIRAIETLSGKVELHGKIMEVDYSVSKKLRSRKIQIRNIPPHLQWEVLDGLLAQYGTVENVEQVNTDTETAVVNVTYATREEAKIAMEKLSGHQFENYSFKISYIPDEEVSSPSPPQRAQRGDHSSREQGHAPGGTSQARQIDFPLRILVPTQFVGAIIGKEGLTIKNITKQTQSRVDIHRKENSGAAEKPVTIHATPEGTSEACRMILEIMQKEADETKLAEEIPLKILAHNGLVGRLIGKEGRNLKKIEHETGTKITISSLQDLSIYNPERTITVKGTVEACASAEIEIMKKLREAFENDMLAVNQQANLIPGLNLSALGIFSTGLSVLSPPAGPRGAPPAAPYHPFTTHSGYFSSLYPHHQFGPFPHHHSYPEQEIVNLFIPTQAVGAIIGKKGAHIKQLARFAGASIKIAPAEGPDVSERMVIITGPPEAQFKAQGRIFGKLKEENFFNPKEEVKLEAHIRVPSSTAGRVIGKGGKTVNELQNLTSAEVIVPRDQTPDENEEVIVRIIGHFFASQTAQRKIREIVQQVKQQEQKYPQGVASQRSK

Row | Target | log2 fold change [1] | log2 fold change [2] | log2 fold change [3] | log2 fold change [4] | log2 fold change [5] | log2 fold change [6] | log2 fold change [7] | log2 fold change [8] | log2 fold change [9] | log2 fold change [10] | log2 fold change [11] | log2 fold change [12] | log2 fold change [13] | log2 fold change [14] | log2 fold change [15] | log2 fold change [16] | log2 fold change [17] | log2 fold change [18] | log2 fold change [19] | log2 fold change [20]
1 | HNRNPK isoform 2 (UniProt P61978) | -0.143 | -0.271 (active) | 0.062 | 0.003 | -0.027 | -0.027 | 0 | 0.022 | -0.01 | -0.216 (active) | -0.057 | -0.037 | -0.155 | 0.064 | -0.017 | -0.228 (active) | -0.053 | 0.015 | 0.028 | 0.003
2 | FBXO7 (UniProt Q9Y3I1) | 0.079 | -0.198 | 0.044 | -0.012 | -0.066 | -0.295 (active) | 0.029 | 0.008 | -0.022 | 0.003 | -0.003 | 0.052 | -0.069 | 0.019 | 0.012 | -0.025 | 0.068 | 0.028 | -0.009 | -0.029
3 | GLA (UniProt P06280) | -0.449 (active) | -0.911 (active) | 0.002 | 0.026 | 0.016 | 0.03 | -0.001 | -0.07 | 0.005 | -0.535 (active) | 0.056 | -0.027 | -0.008 | -0.027 | -0.02 | 0.008 | 0.04 | -0.043 | -0.022 | 0.059
4 | IFI30 (UniProt P13284) | -0.443 (active) | -0.436 (active) | 0.038 | -0.014 | -0.096 | -0.098 | -0.021 | -0.061 | -0.06 | -0.448 (active) | 0.224 | 0.063 | -0.003 | -0.028 | -0.02 | -0.048 | 0.006 | 0.144 | 0.009 | 0.042
5 | IGF2BP2 (UniProt Q9Y6M1) | 0.176 | -0.076 | -0.063 | -0.203 | 0.016 | 0.076 | 0.01 | -0.044 | 0.432 | -0.016 | -0.122 | -0.035 | 0.209 | 0.168 | 0.044 | 0.147 | 0.446 | 0.145 | 0.106 | -0.066
6 | H2AFX (UniProt P16104) | 0.002 | 0.214 | -0.096 | -0.237 | -0.01 | 0.279 | -0.213 | -0.101 | 0.501 | 0.082 | -0.123 | 0.081 | 0.249 | 0.025 | -0.003 | 0.53 | 0.347 | 0.089 | -0.013 | 0.233
7 | HIKESHI (UniProt Q53FT3) | -0.116 | -0.178 | 0.022 | -0.013 | -0.015 | 0.001 | 0.008 | 0.035 | -0.018 | 0.077 | 0.03 | 0.043 | -0.068 | -0.01 | 0.046 | -0.038 | 0.029 | -0.003 | 0.024 | 0.028
8 | HNRNPUL2 (UniProt Q1KMD3) | 0.172 | 0.135 | -0.023 | -0.084 | -0.036 | 0.092 | -0.012 | -0.007 | 0.131 | -0.013 | -0.023 | 0.039 | 0.166 | 0.065 | -0.06 | 0.259 (active) | 0.125 | -0.017 | 0.007 | 0.006
9 | HEATR5B (UniProt Q9P2D3) | -0.053 | -0.19 | 0.083 | -0.058 | -0.041 | 0.018 | -0.009 | 0.003 | -0.017 | -0.015 | 0.043 | 0.008 | -0.023 | 0.016 | 0.022 | -0.099 | 0.028 | 0.015 | 0.041 | -0.006
10 | FAM91A1 (UniProt Q658Y4) | 0.062 | 0.221 | -0.007 | -0.675 (active) | -0.08 | -0.015 | -0.003 | 0.037 | 0.001 | 0.233 (active) | 0.055 | -0.049 | -0.037 | 0.005 | 0.059 | 0 | -0.015 | 0.002 | 0.05 | -0.025
11 | IFNGR1 (UniProt P15260) | 0.065 | 0.15 | -0.382 | 0.021 | -0.108 | 0.1 | -0.087 | -0.02 | 0.032 | 0.127 | 0.05 | -0.038 | 0.253 | 0.11 | -0.215 | 0.051 | 0.056 | -0.009 | -0.026 | 0.088
12 | FIS1 (UniProt Q9Y3D6) | 0.005 | 0.046 | -0.023 | -0.002 | 0.025 | 0.008 | 0.01 | 0.016 | -0.189 | -0.075 | 0.333 (active) | 0.016 | -0.11 | -0.021 | -0.012 | -0.063 | 0.004 | 0.182 | -0.049 | -0.022
13 | FBXO42 (UniProt Q6P3S6) | 0.093 | 0.011 | 0.028 | 0.056 | -0.031 | 0.002 | -0.019 | 0.027 | 0.032 | 0.021 | -0.032 | 0.051 | -0.107 | 0 | -0.067 | -0.165 | -0.073 | 0.139 | 0.03 | 0.012
14 | HADHB (UniProt P55084) | 0.082 | 0.462 | 0.123 | 0.05 | 0.161 | -0.223 | 0.015 | -0.039 | -0.058 | -0.223 | -0.111 | 0.011 | -0.283 | 0.027 | 0.064 | -0.18 | 0.131 | 0.62 (active) | 0.001 | -0.223
15 | HLTF (UniProt Q14527) | -0.063 | -0.178 | 0.017 | 0.158 | -0.025 | -0.113 | 0.056 | 0.025 | -0.009 | 0.201 | -0.012 | 0.019 | -0.036 | 0.081 | -0.03 | -0.122 | -0.033 | -0.074 | -0.195 | -0.027
16 | FANCD2 isoform 1 (UniProt Q9BXW9) | -0.229 | -0.251 | 0.118 | -0.307 | -0.04 | -0.055 | 0.026 | 0.062 | -0.009 | -0.233 | -0.038 | 0.017 | -0.102 | -0.053 | -0.126 | -0.145 | 0.051 | 0.028 | 0.009 | -0.029
